Screening results deposited in PubChem BioAssay by National Center for Advancing Translational Sciences (NCATS).
LASV entry inh – Lassa virus entry inhibition | Lassa virus pseudotype entry inhibition, cell reporter | Potency, µM (series often up to 37.9 µM), most hits filed as inhibitors | 300,000 compounds, 1.2% hits | AID 540256; calls by dose curve; tested in HEK293 cells; note: nearly all actives have a fitted effect of over 50% in size
MARV entry inh – inhibitors of Marburg virus binding or cell entry. Potency, µM (titrated, usually from 37.8 µM), actives largely listed as inhibitors. Marburg virus pseudotyped entry inhibition, cell reporter. 300,000 compounds, 1.8% hits; calls by dose curve; tested in HEK293 cells
Cycloheximide cs – affects cycloheximide protein synthesis inhibition readout, counter-screen; max response, %; cell reporter, cycloheximide protein synthesis inhibition counterscreen; 300,000 compounds, 12% hits; in the data active = max response mostly above about 13%, no sharp cut-off; inactive = mostly below about 14%; note: read at 38.3 µM for the half of the compounds with a filed dose
Shiga toxin inh – inhibitors of Shiga toxin in Vero cells. Vero cells, Shiga toxin protein synthesis inhibition reporter. inhibition, % at 38.7 µM. 290,000 compounds, 9.2% hits; in the data active = inhibition mostly above about 28%, no sharp cut-off; inactive = mostly below about 43%
A number is an active result; - = inactive; ? = inconclusive; . = not tested or not shown. Only some compounds are listed: those with a hit (about 12% of all), similar ones and a draw of the others.

SMILES	LASV entry inh	MARV entry inh	Cycloheximide cs	Shiga toxin inh
C[N+]12CCC(CC1)[C@H](OC(=O)C(O)(c1ccccc1)c1ccccc1)C2	.	-	.	.
Cc1ccc(C(=O)Nn2cnc3ccccc3c2=O)cc1C	.	.	44.4	82.9
CN(C)/C=C1\C(=O)N(c2ccc([N+](=O)[O-])cc2)N=C1c1ccccc1	?	-	32	93
CCN1CCN(C(=O)Cn2ncc3c4ccccc4n(Cc4c(C)cc(C)cc4C)c3c2=O)CC1	-	?	.	.
CC(=O)Nc1ccc2oc(C)nc2c1	-	-	-	-
O=C(NCSC1=NCCS1)c1ccccc1	-	-	-	-
Cc1ccc(CSc2c(C)cnc3c2c(=O)n(C)c(=O)n3C)cc1	-	.	.	.
Cc1nc(NC2=NCN(CCc3ccccc3)CN2)nc2ccccc12	.	.	-	-
Cc1ccc(NC(=O)c2ccc(COc3ccc4c(c3)CCC4)cc2)c(C)c1	-	?	17	-
O=C(NCc1ccco1)c1cc2sccc2n1Cc1ccccc1	-	-	56	36
CCC(CC)C(=O)Nc1cccc(-c2nc3ccccc3s2)c1	-	?	.	.
CCOc1nc(NC(=O)NS(=O)(=O)c2ccccc2F)nc(-c2ccccc2)n1	-	?	-	53.3
COc1ccc(C2=Nn3c(nnc3-c3ccco3)SC2)cc1OC	-	-	-	-
Cc1cc(/C=C2\NC(=O)N(Cc3ccc(Cl)cc3)C2=O)c(C)n1C	-	-	-	-
CSc1ccccc1C(=O)N1CCCC(CNC(=O)c2ccc(F)cc2)C1 (stereo not drawn)	.	.	-	-
COCCNC(=O)CCN1C(=O)c2cccnc2Oc2ccc(C)cc21	-	.	.	.
CC1=NN(c2ccc(C(=O)O)cc2)C(=O)CC1	-	-	29.0	44.4
CCN(CC)S(=O)(=O)c1cccc(NC(=O)CN2C(=O)NC3(CCOc4ccccc43)C2=O)c1 (stereo not drawn)	-	-	.	.
Cc1ccc2nc(-c3cccc(S(=O)(=O)N4CC(C)OC(C)C4)c3)cn2c1 (stereo not drawn)	.	.	17.0	-
O=C(/C=C/c1ccccc1)Nc1cccc(S(=O)(=O)Nc2ccccc2F)c1	?	?	-	39
NC(=O)c1ccc(N2CCN(S(=O)(=O)c3ccccc3)CC2)c([N+](=O)[O-])c1	2µM	-	-	-
Cc1ccc(-c2nnc(-c3ccccc3)o2)cc1	10µM	16µM	49	49
CS(=O)(=O)c1cccc(S(=O)(=O)N2CCCCCC2)c1	.	.	-	-
COc1ccc(CC(C(=O)Nc2cccc(F)c2)c2nn[nH]n2)c(OC)c1 (stereo not drawn)	-	-	16.8	-
O=S(=O)(c1ccc(F)cc1)N1CCN(CC(O)COCC2CCCO2)CC1 (stereo not drawn)	-	-	.	.
SMILES	LASV entry inh	MARV entry inh	Cycloheximide cs	Shiga toxin inh
COc1ccc(/C=C2\SC(=S)N(CCC(=O)NCCCN3CCOCC3)C2=O)cc1	-	?	13.1	-
CCOC(=O)c1[nH]c(C)c(C(=O)OCC)c1C	.	.	65	138
Cc1cc(=O)[nH]c(SCCc2ccccc2)n1	-	-	-	-
Cc1ccc(S(=O)(=O)c2nc(-c3ccccc3F)oc2N2CC(C)OC(C)C2)cc1 (stereo not drawn)	15.8µM	-	-	-
O=C(CCCSc1nc2ccccc2[nH]1)Nc1nnc(C2CC2)s1	-	-	-	-
O=C(CSc1nnc(NC(=O)C2CC2)s1)Nc1ccccc1C(F)(F)F	-	?	-	-
CC(C)Sc1nc(N)c2c3c(sc2n1)CN(C)CC3	-	-	16	-
Cc1ccc(N=Nc2[nH]c3ccccc3c2O)cc1	?	?	68.5	152.2
c1ccc(CNc2ncnc3c2oc2ccccc23)nc1	?	-	23	59
Cc1cccc(N2CCN(c3cccc(C)c3)C2c2cccnc2)c1	-	-	33.6	70.9
C[C@@H](C(=O)Nc1ccc2ccccc2c1)[C@H]1C[C@]1(C)[C@H](NC(=O)OCc1ccccc1)c1ccccc1	?	?	19.2	51.2
Cc1cccc(C(C)C)c1NC(=O)c1ccc(OCC2CCCO2)cc1 (stereo not drawn)	-	-	.	.
CCOC(=O)C1CCN(C(=O)Nc2ccc(OC(F)(F)F)cc2)CC1	-	-	34.0	-
O=C(/C=C/c1ccc2c(c1)OCO2)c1ccccn1	-	-	71.7	97.0
COc1ccc2oc(=O)c(-c3nc4ccccc4o3)cc2c1	?	?	25	66
O=C(NNC1OC(CO)C(O)C(O)C1O)c1cccnc1 (stereo not drawn)	-	-	18.7	49.7
Cc1ccc(NC(=O)CSc2nc3ccc(NC(=O)c4ccco4)cc3s2)cc1	-	-	.	.
Cc1cc(C)c(-c2csc(NC(=O)C3=COCCO3)n2)c(C)c1	-	?	.	.
O=C(/C(=C/O)N=Nc1ccccc1)c1cccs1	?	?	39.0	-
N#C/C(=C\c1cn(Cc2ccccc2)c2ccccc12)C(=O)NCc1ccco1	-	-	28.9	-
O=C(CSCc1ccccc1F)NCc1ccc(F)cc1	-	-	43	-
COc1ccc(CNC(=O)COC(=O)c2ccc3c(c2)OCCO3)cc1	?	-	-	-
O=C(COCc1cc(-c2cccs2)on1)NC1CCCCC1	.	.	-	-
Fc1ccccc1NC(=S)Nc1ccc(Br)cc1	?	-	17	18
Cc1ccc(C(=O)NC(=S)N2CCN(C(=O)OC(C)(C)C)CC2)cc1Br	.	.	-	-
SMILES	LASV entry inh	MARV entry inh	Cycloheximide cs	Shiga toxin inh
CCOC(=O)/C=C/C(=O)Nc1cccc([N+](=O)[O-])c1	?	?	38	-
CCC1CCC(C(=O)NC(C(=O)Nc2ccc3c(c2)OCCO3)C(C)C)CC1 (stereo not drawn)	-	?	-	-
CCCCc1cc(=O)oc2c(C)c(OCc3nn[nH]n3)ccc12	-	-	-	-
COc1cc(C(=O)NCCCNc2nc3c(C)cc(C)cc3cc2C#N)cc(OC)c1OC	-	-	-	-
COc1ccc(C(=O)N2CCN(c3ccc([N+](=O)[O-])c(NCCc4ccc(OC)c(OC)c4)c3)CC2)cc1	4.5µM	?	-	-
Cc1c(C(=O)N2CCc3ccccc3C2)oc2ccc(Br)cc12	-	-	.	.
NC(=O)NC(CC(=O)NCCCc1ccccc1)c1ccccc1Cl (stereo not drawn)	-	?	-	-
CC(C)c1ccc(Nc2nc(Cl)nc(NCCO)n2)cc1	-	-	12	-
Fc1ccc(CSc2nnc(-c3ccco3)o2)cc1	.	.	46	59
CSc1ccc(CCNC(=O)CCc2nnc3ccc(N4CCC5(CC4)OCCO5)nn23)cc1	-	?	-	-
COc1ccc(N/C=C\C(=O)c2ccc3ccccc3c2)cc1	.	.	29	-
COc1ccc(CN2CCn3ncc(C(=O)Nc4cccc(C)c4)c3C2=O)cc1	-	-	16.3	-
O=C(NCc1cccc(C(F)(F)F)c1)c1ccc2c(c1)OCO2	.	.	10	-
c1ccc(N=Nc2ccc3cccccc2-3)cc1	?	-	.	.
CC(=O)c1ccc(-c2cc(C3C4C=CCC(C)C4C(=O)N3Cc3ccccc3)ccc2F)cc1 (stereo not drawn)	.	.	-	-
Cc1ccccc1Nc1nc(N)nc(CSc2nnc(C)n2C)n1	.	-	-	-
O=C(CNC(=O)c1ccccc1)OCc1nc2ccccc2s1	.	.	42	49
C=CCn1c(SCC(=O)Nc2ccc(F)cc2)nc2ccccc2c1=O	.	.	-	-
C[C@@H]1CC[C@H]2C(=O)O[C@@H](Cc3ccccc3)CN2[C@H]1c1ccc(Br)cc1	.	-	.	.
Cc1cc(C)c2[nH]c(C(=O)Nc3ccc4c(c3)OCO4)cc2c1	.	.	15.6	-
COc1ccc(NC(=S)N2CCN(C)CC2)cc1	-	?	.	.
COc1ccccc1CCNC(=O)Cc1ccc(NC(=O)N2CCSc3ncccc32)cc1	-	.	.	.
CCOC(=O)CC1=NN(c2ccccc2)C(=O)C1	-	-	-	-
